Assay [1] deals with MDA-MB-231. As to the kind of experiment: cell viability relative to vehicle unstimulated control (fraction); higher = more viable cells. The following applies: pre-treatment time: 18 h then 24 h IFNg/TNF.
The test system of assay [2] is MDA-MB-231. As to the kind of experiment: kynurenine production, fold change vs DMSO IFNg/TNF control; higher = more kynurenine produced (less inhibition). The settings on record: pre-treatment time: 18 h then 24 h IFNg/TNF. In short, it runs like this: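 MDA-MB-231 cells (7 × 10^4/well, 96-well plates, seeded 24 h earlier) were pre-treated 18 h with each natural product in 0.1% DMSO, then stimulated 24 h with IFNγ (1 U/ml) and TNF (6.25 ng/ml) at 37°C. Supernatant kynurenine was read at 492 nm after trichloroacetic acid and p-dimethylaminobenzaldehyde treatment, against 0–100 μM standards. Kynurenine production is the fold change over cytokine-stimulated vehicle wells on the same plate, averaged over duplicate plates in the first screening round.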

± gives the standard deviation of the averaged measurements.
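Throughout, for cell viability relative to vehicle unstimulated control: viability of the cells left after supernatant collection, read with Deep Blue dye added for 4 h, as absorbance at 570 nm minus 600 nm.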

`COc1cc(C[C@H]2C(=O)OC[C@@H]2Cc2ccc3c(c2)OCO3)cc(OC)c1OC` [Yatein] (compound dose: 10 uM): in the assay with MDA-MB-231 [1], the cell viability was found to be 0.9961 ± 0.0012. Further, the kynurenine production with MDA-MB-231 [2] was found to be 0.843 ± 0.035.

With `CC(=O)O[C@@]12C[C@@H](C)[C@@]3(O)[C@@H](C=C(CO)C[C@]4(O)C(=O)C(C)=C[C@@H]34)[C@@H]1C2(C)C` [Prostratin] (compound dose: 10 uM), the cell viability with MDA-MB-231 [1] was 1.31 ± 0.36. The kynurenine production in the assay on MDA-MB-231 [2] was 0.737 ± 0.025.

With `O=C(O)c1ccc(=O)[nH]c1` [6-hydroxynicotinic acid] (compound dose: 10 uM), the cell viability in the assay with MDA-MB-231 [1] came out at 0.951 ± 0.036. Moreover, in the assay on MDA-MB-231 [2], the kynurenine production was 0.973 ± 0.098.

Values taken from the supplement of paper PMC13094657.
